The list is not random: actives were taken first. Their share in the collection is about 21%.
IL1B secr inh – inflammasome signaling inhibition, IL-1 beta readout; THP-1 LPS/ATP IL-1B secretion, AlphaLISA, 16 h; active compounds read low; activity change, % at 57.5 µM; 360,000 compounds, 4.7% hits; AID 743279; in the data active means activity change below about -50%; inconclusive means mostly about -30% to -49%; further: on the % scale 0 is the no-effect control and ±100 the full control effect
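THP-1 cells pretreated 1 hr with compounds (up to 57.5 uM final), then stimulated with LPS (250 ng/mL final) plus ATP (1.25 mM final); secreted IL-1B measured by AlphaLISA after 16 hr, decreased signal indicating inhibition.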
ClpP mod – qHTS Assay for Activators of ClpP; 340,000 compounds, 1.9% hits; purified B. subtilis ClpP, FRET peptide cleavage, 20 min; Potency, µM (titrated, usually from 57.5 µM), for the others: at the top dose activity change, negative = active; active means well fitted falling curve with a large enough effect; inconclusive means small, poorly fitted or top-dose-only effect; inactive means no such curve, though single readings can be large or run the other way; further: potency means the concentration at half of the fitted maximal effect; the source files actives as falling curves though it sought activators and does not explain the sign; nearly all actives have a fitted effect of over 65% in size
Target sequence (P80244 whole entry, looked up): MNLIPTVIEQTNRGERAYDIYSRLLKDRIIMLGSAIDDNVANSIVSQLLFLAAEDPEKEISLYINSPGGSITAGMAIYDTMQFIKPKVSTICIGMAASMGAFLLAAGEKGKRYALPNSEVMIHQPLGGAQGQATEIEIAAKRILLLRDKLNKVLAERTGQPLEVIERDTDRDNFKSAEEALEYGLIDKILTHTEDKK
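FRET quenching reversal measured ClpP activation: 10 microg/mL B. subtilis ClpP at pH 8 with the FRET-FV decapeptide, read at 430 nm after 320 nm excitation. The 20-min minus 0-min signal was scaled between DMSO/no-enzyme wells and ADEP (5.8 microM final).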
DT40 TDP1 no CPT – qHTS for Inhibitors of human tyrosyl-DNA phosphodiesterase 1 (TDP1): qHTS in cells in absence of CPT | DT40 Tdp1-/- hTDP1 cells, no CPT, ATP luminescence, 48 h | Potency, µM (doses to about 46.2 µM), inactives show at the highest dose activity change, negative = growth inhibition, hits mostly inhibitors | 420,000 compounds, 15% hits | AID 686978, 2013; further: potency means the concentration at half of the fitted maximal effect; on the % scale 0 is the no-effect control and ±100 the full control effect; nearly all actives have a fitted effect of over 55% in size
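Luminescent ATP content (CellTiter-Glo) served as the growth readout. Knockout chicken DT40 cells expressing human TDP1 were exposed to compounds without camptothecin for a minimum 48 hr at 37 °C.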
D3 ag – activates the human D3 dopamine receptor. P35462. D3R DiscoveRx beta-arrestin cells, luminescence, 90 min. max activation, %. 410,000 compounds, 0.58% hits. AID 652048; in the data active means max activation above about 30%; further: 0% is about no effect
Target sequence (P35462 whole entry, looked up): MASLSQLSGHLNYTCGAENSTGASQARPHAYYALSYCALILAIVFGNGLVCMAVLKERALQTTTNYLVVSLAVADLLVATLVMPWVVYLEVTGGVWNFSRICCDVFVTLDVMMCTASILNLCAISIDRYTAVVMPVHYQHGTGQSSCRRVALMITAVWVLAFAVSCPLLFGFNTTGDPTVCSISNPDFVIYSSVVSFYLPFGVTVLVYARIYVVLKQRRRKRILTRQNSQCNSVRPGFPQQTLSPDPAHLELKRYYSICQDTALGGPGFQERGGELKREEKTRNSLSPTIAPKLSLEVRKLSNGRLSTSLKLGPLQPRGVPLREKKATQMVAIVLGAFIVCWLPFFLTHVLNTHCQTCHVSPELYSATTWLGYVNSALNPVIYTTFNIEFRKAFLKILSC
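Agonist-mode cell screen: cells plated at 1500/well and incubated overnight at 37 °C, then exposed to library compounds for 90 min at 37 °C. Detection reagent was added for 30–60 min at room temperature, and luminescence was read.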
TDP1 cell CPT – DT40-hTDP1 cell growth loss with CPT. Potency, µM (top dose mostly 46.2 µM), for the others: at the highest dose activity change, negative = growth inhibition, usual class: inhibitors. AID 686979. chicken DT40 Tdp1-/-;hTDP1 cells + 20 nM CPT, ATP luminescence, 48 h. 420,000 compounds, 12% hits; further: potency means the concentration at half of the fitted maximal effect; on the % scale 0 is the no-effect control and ±100 the full control effect; nearly all actives have a fitted effect of over 55% in size
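Cell growth measured by CellTiter-Glo luminescence after a minimum 48 h, 37 C compound exposure with 20 nM CPT in Tdp1-knockout DT40 cells stably expressing hTDP1, seeded 400/well; qHTS titration format.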
D3 antag – blocks the human D3 dopamine receptor; P35462; D3R cells, DiscoveRx beta-arrestin luminescence, antagonist mode; active compounds read low; max response, negative = inhibition, %; 360,000 compounds, 2.5% hits; AID 652054; in the data active means max response below about -50%; inconclusive means no clear call, values can overlap the other calls; further: on the % scale 0 is the no-effect control and ±100 the full control effect
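Cells expressing the human receptor were seeded at 1500 cells/well, incubated overnight at 37 degrees C in 5% CO2, then exposed to library compounds with dopamine controls for 90 minutes at 37 degrees C before luminescent detection.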
Numbers without * were called inactive; ? = inconclusive; . = no result given; [ ] = another dose, or the depositor's remark. Unless noted, the call rests on the fitted dose curve; in most records, active means well fitted inhibition curve with a large enough effect; inconclusive means small, poorly fitted or top-dose-only effect; inactive means flat fitted curve, though single readings scatter.

SMILES	IL1B secr inh	ClpP mod	DT40 TDP1 no CPT	D3 ag	TDP1 cell CPT	D3 antag
C/C(=N\NC(=O)c1c(C)nc2ccccn12)c1ccco1	0	.	4%	4	11%	8
CC1CCc2nc3ncn(Cc4cccc(F)c4)c(=O)c3cc2C1 (configuration not stated)	.	-2%	?	-18	?	.
O=C(COc1ccc(F)cc1Cl)N(Cc1nnc(-c2ccccc2Cl)o1)C1CC1	-11	-3%	16µM*	-11	-29%	-22
COc1cc(NC(=O)c2cc3c(C)nc4ccccc4c3o2)cc(OC)c1OC	-21	0%	12µM*	11	8.2µM*	41
COc1ccc(NC(=O)c2c(C)oc3ccc(O)c(CN4CCCC4)c23)cc1Cl	.	1%	?	13	?	.
Cc1cccc2c(C(=O)N3CCN(C(=O)c4ccco4)CC3)cc(-c3cccc(Br)c3)nc12	-71*	.	?	6	?	4
C[C@@H]1CN([C@H](C)CO)C(=O)c2cc(NC(=O)Nc3ccc(C(F)(F)F)cc3)ccc2O[C@H]1CN(C)C(=O)Nc1ccc(F)cc1	-61*	-2%	?	-16	?	2
CCn1ccnc1CN1CCc2c([nH]c3ccccc23)C1C1CCCCC1 (configuration not stated)	29	.	26µM*	1	?	13
Cc1cc(C)c(C(=O)NC2CC(C)(C)Cc3c2cnn3-c2cccc(F)c2)[nH]1 (configuration not stated)	-4	0%	?	9	?	13
COc1ccc(N2CC(NC(=O)COc3ccccc3F)CC2=O)cc1OC (configuration not stated)	.	0%	-12%	-9	-23%	.
O=C(Nc1nc(-c2ccc(Cl)cc2)cs1)C1CCCO1 (configuration not stated)	-69*	.	23µM*	-8	?	9
CCOC(=O)Cc1csc(/N=C/c2c(O)n(-c3ccc(C)cc3C)c(=O)c3ccccc23)n1	-13	?	16µM*	3	?	3
COc1ccc(C(=O)N[C@H](C(=O)NCCCSc2ccccc2)C(C)C)cc1	-18	-2%	?	0	-30%	24
CCC(=O)c1ccc(OCC(=O)N(Cc2nnc(-c3ccccc3Cl)o2)C2CC2)cc1	-10	6%	?	7	?	-1
O=C(NCC1CCC2(CCN(Cc3cccc4ncccc34)CC2)O1)c1ccccc1 (configuration not stated)	.	.	-18%	.	-17%[9.04 µM]	.
Cc1ccccc1OCC(=O)Nc1ccccc1C(=O)NC1CC1	-5	9%	21µM*	-14	?	6
Cc1oc(C)c2c(=O)cc(-c3ccc4c(c3)OCO4)cc(OC(=O)c3cccc(Cl)c3)c12	.	-3%	?	-2	?	.
COc1ccc(-c2ccc(=O)n(Cc3c(F)cccc3Cl)n2)cc1	4	4%	7.3µM*	2	15µM*	8
Cc1ccc(Cl)cc1-c1cc(C(=O)NCc2ccc(C(F)(F)F)cc2)[nH]n1	0	-4%	16µM*	-11	21µM*	-54*
O=[N+]([O-])c1ccccc1SN(Cc1ccccc1)c1ccccn1	?	-8%	15µM*	-6	?	-20
CC(=O)NCCC(=O)Nc1ncc(S(=O)(=O)c2ccc([N+](=O)[O-])cc2)s1	22	-3%	-17%	-14	-19%	-18
CCOc1ccc(S(=O)(=O)NCc2ccncc2)cc1NC(=O)c1ccccc1	-9	1%	1.2µM*	14	3.7µM*	10
COc1cccc(N2CC(O)=C(c3nc4ccccc4c(=O)[nH]3)C2=N)c1	4	25µM*	1.2µM*	-16	1.5µM*	?
CCCCN(C(=O)CCn1c(=O)oc2ccccc21)c1ccccc1	-5	3%	?	0	18µM*	-2
O=C(Nc1ccc(S(=O)(=O)N(Cc2ccccc2)c2ccccc2)cc1)c1ccccc1F	.	-21%	?	-15	?	.
SMILES	IL1B secr inh	ClpP mod	DT40 TDP1 no CPT	D3 ag	TDP1 cell CPT	D3 antag
O=C(CCCCn1c(=O)c2ccccc2n(Cc2ccc(Cl)cc2)c1=O)NCc1ccccc1Cl	.	-9%	16µM*	-1	15µM*	.
CCOc1ccc(/C=C/c2cc[n+](C)c3ccccc23)cc1OCC	.	-1%	?	.	?	.
Cc1nc(SC(C)C(=O)NC2CCCC2)c2ccccc2n1 (configuration not stated)	-20	2%	?	3	-27%	23
CCOc1ccccc1NC(=O)C(NCCc1ccc(OC)cc1)c1ccccc1 (configuration not stated)	-7	-1%	?	1	23µM*	11
Cc1cccn2c(=O)c(C(=O)NC3CCCCC3C)c(O)nc12 (configuration not stated)	31	28µM*	15µM*	-28	?	-28
O=C(O)/C=C/C(=O)NCCC(c1ccccc1)c1ccccc1	?	.	?	-4	?	-8
Cc1ccc(-n2c3nc(=O)[nH]c(=O)c-3cc3c(C)nn(-c4ccccc4)c32)cc1C	.	4%	-7%	-1	-13%	.
NC(=O)COc1ccccc1	-5	0%	-4%	1	2%	2
Cc1[nH]c2ccccc2c1/C=C/c1c(C)[nH]c2ccccc12	.	17%	10µM*	.	11µM*	.
O=C(Cn1cc(C(=O)c2cccs2)c2ccccc21)NC1CCCCC1	-9	-4%	-15%	-10	-14%	-18
CCCCn1c(=O)[nH]c(=O)c2c1nc(-c1ccc3ccccc3c1)n2CC	-5	.	?	-2	?	2
CC(C(=O)Nc1ccccc1)C(=O)Nc1ccccc1	-5	2%	5%	-9	-1%	-23
CC(=O)N1CCN(c2ccccc2NC(=O)c2cc3ccccc3o2)CC1	?	-2%	?	8	?	22

Screening data from PubChem.
